Screening results as filed in PubChem BioAssay.
This is a sample that favours compounds with a hit; in the whole collection about 7.9% have one here.
HT1080NT lethal = qHTS for induction of synthetic lethality in tumor cells producing 2HG: qHTS for the HT-1080-NT fibrosarcoma cell line | HT-1080-NT fibrosarcoma viability, CellTiter-Glo ATP luminescence, 48 h | Potency, µM (series often up to 46.1 µM), most hits filed as cytotoxic | 360,000 tested, 1.6% active | AID 686970, 2013;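 note: NT is the 2HG producing partner of a matched IDH1 knockdown line; nearly all actives have a fitted effect of over 55% in size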
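HT-1080-NT; 750 cells/well; 5% FBS RPMI; 48 h compound, 37 degrees C; CellTiter-Glo luminescence; curve fitting and curve-class assignment.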
KB-3-1 cytotox = qHTS assay for MDR1-selective chemotherapeutics: Primary screen using the parental adenocarcinoma cell KB-3-1; KB-3-1 viability, CellTiter-Glo ATP luminescence, 72 h; Potency, µM (highest dose often 46.1 µM), hits mostly cytotoxic; 400,000 tested, 1.4% active; AID 1347075, 2019; note: nearly all actives have a fitted effect of over 60% in size
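72 h, 37 °C compound treatment of KB-3-1 parental cells; CellTiter-Glo added, 10 min, luminescence read. Data corrected against DMSO-only plates and normalized before curve fitting.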
HT1080 IDH1KD tx = qHTS for induction of synthetic lethality in tumor cells producing 2HG: qHTS for the HT-1080-IDH1KD cell line | HT-1080 IDH1 knockdown viability, ATP luminescence, 48 h | Potency, µM (highest dose often 46.1 µM), usual class: cytotoxic | 360,000 tested, 2% active
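% activity derives from luminescence (CellTiter-Glo), normalised to DMSO and no-cell wells. HT-1080-IDH1KD cells, 750/well, had 48 h compound exposure at 37 °C.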
MCF10A rereplic = A quantitative high throughput screen for small molecules that induce DNA re-replication in MCF 10a normal breast cells; MCF 10A DNA re-replication, Hoechst nuclear intensity, 48 h; Potency, µM (titrated, usually from 46.1 µM), usual class: activators; 350,000 tested, 2.9% active; AID 624296, 2012; note: nearly all actives have a fitted effect of over 50% in size
SW480 rerep = A quantitative high throughput screen for small molecules that induce DNA re-replication in SW480 colon adenocarcinoma cells; Potency, µM (top dose mostly 46.1 µM), actives largely listed as activators; 340,000 tested, 1.8% active; SW480 DNA re-replication, Hoechst DNA content imaging, 48 h; note: nearly all actives have a fitted effect of over 55% in size
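SW480 cells exposed to compounds for 48 hr at 37 C, 5% CO2, then Hoechst-stained 40 min. Nuclear DNA content imaged by fluorescence scanning (405 nm excitation, 500-530 nm emission); re-replication scored as increased high-intensity nuclei.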
KB-V1 MDR tox = qHTS assay for MDR1-selective chemotherapeutics: Primary screen using the drug-selected MDR subline cells KB-V1 | KB-V1 MDR cells viability, CellTiter-Glo, 72 h | Potency, µM (highest dose often 46.1 µM), hits mostly cytotoxic | 400,000 tested, 3.4% active; note: nearly all actives have a fitted effect of over 60% in size
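KB-V1, DMEM (no phenol red) + 10% FBS; cpd pin-transferred, titration series; 72 h, 37 degrees C; CellTiter-Glo, luminescence. Data normalized, curve-fit.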
Of the large screens only hits and unclear results are named; the others gave an inactive call. Calls come from the whole dose curve; as a rule, active = well fitted curve in the direction sought with a large enough effect; inconclusive = small, poorly fitted or top-dose-only effect, or another doubt; inactive = no such curve, though single readings can be large; an effect the other way counts as inactive or inconclusive.

CCOC(=O)c1sc(NC(=O)CSc2nnc(Cc3ccccc3)o2)c(C(=O)OCC)c1C	KB-V1 MDR tox 7.3µM
COC1=CC(=O)c2nc(Cl)ccc2C1=O	HT1080NT lethal 3.7µM, KB-3-1 cytotox inconclusive, HT1080 IDH1KD tx 2.9µM, KB-V1 MDR tox inconclusive (no result: MCF10A rereplic, SW480 rerep)
CCOC(=O)C1=CC[C@H]2c3c(c4ccc(OC)cc4n3C)C(=O)C1N2S(=O)(=O)c1ccc(C)cc1	HT1080NT lethal 18µM, KB-3-1 cytotox inconclusive, HT1080 IDH1KD tx inconclusive, MCF10A rereplic inconclusive, SW480 rerep inconclusive, KB-V1 MDR tox inconclusive
O=S(=O)(NCc1ccco1)c1ccc(S(=O)(=O)N2CCCCC2)cc1	KB-V1 MDR tox 16.4µM
CCCN(C(=O)CCc1nc(-c2ccc(OC)cc2)no1)c1ccccc1F	none (no result: HT1080NT lethal, HT1080 IDH1KD tx, MCF10A rereplic, SW480 rerep)
COc1ccc(CC(=O)Oc2ccc(F)cc2)cc1	MCF10A rereplic 0.65µM, KB-V1 MDR tox inconclusive
COc1ccccc1C1CC(c2ccc(Br)cc2)=NN1C(=O)c1cccnc1 (configuration not stated)	HT1080NT lethal inconclusive, KB-3-1 cytotox inconclusive, HT1080 IDH1KD tx 14.6µM, MCF10A rereplic inconclusive, SW480 rerep inconclusive, KB-V1 MDR tox inconclusive
CCc1ccc(NC(=O)Cn2c(=O)n(-c3ccc(Cl)c(Cl)c3)c(=O)c3c(C)c(C)sc32)cc1	none (no result: HT1080NT lethal, HT1080 IDH1KD tx, MCF10A rereplic, SW480 rerep)
N#C/C(=C\c1cn(Cc2ccc(F)cc2)c2ccccc12)C(=O)NCc1ccco1	HT1080NT lethal inconclusive, HT1080 IDH1KD tx inconclusive, SW480 rerep inconclusive
O=C(CSc1nc2c([nH]c3ccccc32)c(=O)n1-c1cccc(Cl)c1)N1CCCC1	none (no result: HT1080NT lethal, HT1080 IDH1KD tx, MCF10A rereplic, SW480 rerep)
CC(C)(C)OC(=O)NCC(=O)NCC(=O)OCc1ccccc1	none
CC(=O)c1ccc(NC(=S)NC(C)c2ccc(Cl)cc2Cl)cc1 (configuration not stated)	HT1080NT lethal inconclusive, HT1080 IDH1KD tx inconclusive, MCF10A rereplic inconclusive, KB-V1 MDR tox 18µM
COc1ccccc1OCC(=O)NC1CCCCCCC1	KB-3-1 cytotox inconclusive, KB-V1 MDR tox 21µM
Cc1cc2oc3c(c(=O)c2cc1C)C1(C(=O)N(C)c2ccccc21)N(CCO)C3=O (configuration not stated)	none (no result: HT1080NT lethal, HT1080 IDH1KD tx, MCF10A rereplic, SW480 rerep)
COc1cccc(N2CCN(Cc3nnnn3C3CCCCC3)CC2)c1	KB-V1 MDR tox 23µM
COc1ccccc1-c1cc2nc(C)c(CCC(=O)Nc3ccc(Br)c(C)c3)c(C)n2n1	none (no result: HT1080NT lethal, HT1080 IDH1KD tx, MCF10A rereplic, SW480 rerep)
O=C(COC(=O)c1ccccc1F)Nc1ccc(S(=O)(=O)N2CCOCC2)cc1	none
CN(C)c1ccc(C2CC(c3cccc(NS(C)(=O)=O)c3)=NN2C(=O)c2ccccc2)cc1 (configuration not stated)	none
COc1ccc(CNn2c(-c3cccc(C)c3)nc3ccccc3c2=O)cc1OC	KB-V1 MDR tox 23µM
CCOc1ccccc1CN1C(=O)c2ccccc2C1C(=O)NC1CCCCCC1 (configuration not stated)	KB-3-1 cytotox inconclusive (no result: HT1080NT lethal, HT1080 IDH1KD tx, MCF10A rereplic, SW480 rerep)
CN(C)c1ccc(-c2n[nH]c(=S)n2-c2ccccc2)cc1	none
CCCC12CN3CC(CCC)(CN(C1)C3c1ccccc1)C2=O (configuration not stated)	none (no result: HT1080NT lethal, HT1080 IDH1KD tx, MCF10A rereplic, SW480 rerep)
Cc1ccc(N(C(=O)c2nsc(Cl)c2Cl)C(C(=O)NC2CCCC2)c2ccc(O)cc2)cc1C (configuration not stated)	HT1080NT lethal inconclusive, KB-3-1 cytotox inconclusive
O=C(CSc1ccc(Cl)cc1)N1CCN(c2ccc(Cl)cc2[N+](=O)[O-])CC1	HT1080NT lethal inconclusive, HT1080 IDH1KD tx inconclusive, MCF10A rereplic 18.4µM, KB-V1 MDR tox inconclusive
COc1ccccc1CNc1nc(NCc2ccccc2F)c2sccc2n1	HT1080NT lethal 23.1µM, KB-3-1 cytotox inconclusive, HT1080 IDH1KD tx 20.6µM, KB-V1 MDR tox 18.4µM (no result: MCF10A rereplic, SW480 rerep)
CCOc1ccc(-c2nonc2NC(=O)c2ccc(C)cc2)cc1OCC	none (no result: HT1080NT lethal, HT1080 IDH1KD tx, MCF10A rereplic, SW480 rerep)
[O-][n+]1c2ccccc2cc2ccccc21	MCF10A rereplic 18µM, SW480 rerep 18µM
COc1ccccc1OCC(=O)OCC(=O)NC1CCCCC1	none
